From PubChem BioAssay (NCI)
This is part of a sample that, as a whole, favours compounds with a hit. Of some 79,000 tested, about 15% had one in any assay. Unmarked numbers belong to inactive results. Activity calls are given as the source filed them. Cut-off read from the data, not from the text of the source: active = growth inhibition above about 70%; inactive = the rest.

How the values were obtained:
[1] = NCI Yeast Anticancer Drug Screen. Data for the rad50 strain (AID 155);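 note: 0% = growth of vehicle-only cultures of the same strain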; details: S. cerevisiae rad50 strain growth inhibition; at 50.0 µM; hits give high values
Method in brief: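 Growth of the mutant yeast was measured after compound exposure and referenced to vehicle-treated cultures.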

[2] = NCI Yeast Anticancer Drug Screen. Data for the mec2-1 strain (AID 157); details: S. cerevisiae mec2-1 strain, at 50.0 µM, hits give high values
Method in brief: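 Compounds were applied to mec2-1 yeast cells. Their growth was then compared with that of vehicle-treated cultures to give growth inhibition.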

[3] = NCI Yeast Anticancer Drug Screen. Data for the sgs1 mgt1 strain (AID 161);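 note: 0% = growth of cultures given vehicle only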; details: S. cerevisiae sgs1 mgt1 strain, at 50.0 µM, hits give high values
Method in brief: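 Compounds are added to genetically altered yeast, and growth is compared with cultures given vehicle alone to give percent inhibition.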

[4] = NCI Yeast Anticancer Drug Screen. Data for the cln2 rad14 strain (AID 165);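 note: 0% = growth equal to vehicle treated cultures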; details: S. cerevisiae cln2 rad14 strain, at 50.0 µM, hits give high values
Method in brief: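 Strain: cln2 rad14 yeast, altered in cell cycle control and DNA damage repair. Read-out: growth inhibition vs vehicle.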

[5] = NCI Yeast Anticancer Drug Screen. Data for the bub3 strain (AID 167); details: S. cerevisiae bub3 mutant strain, at 50.0 µM, hits give high values
Method in brief: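 Whole-cell yeast assay. The mutant strain was incubated with compounds, and growth inhibition was determined by comparison with vehicle-treated cells.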

[6] = NCI Yeast Anticancer Drug Screen. Data for the mlh1 rad18 strain (AID 175); details: S. cerevisiae mlh1 rad18 strain growth inhibition; at 50.0 µM; hits give high values
Method in brief: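 A repair-deficient yeast strain is exposed to test compound, and growth is scored relative to vehicle-treated controls.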

O=C(O)c1c[nH]c2c([N+](=O)[O-])cccc2c1=O
growth inhibition [1]: 40.4% | growth inhibition [2]: 16.5% | growth inhibition [3]: 30.7% | growth inhibition [4]: 8.5% | growth inhibition [5]: 13.6% | growth inhibition [6]: 28.4%

Cc1c(C(=O)CC(=O)C(=O)Nc2cc(Cl)ccc2Cl)[n+](=O)c2ccccc2n1[O-]
growth inhibition [1]: -7.35% | growth inhibition [2]: 1.9% | growth inhibition [3]: -40.2% | growth inhibition [4]: 16.2% | growth inhibition [5]: 1.1% | growth inhibition [6]: 1.65%

Cc1ccc(S(=O)(=O)CCC(=O)c2ccc([N+](=O)[O-])cc2)cc1
growth inhibition [1]: 9.35% | growth inhibition [2]: 20.1% | growth inhibition [3]: 14.8% | growth inhibition [4]: 6.65% | growth inhibition [5]: 3.05% | growth inhibition [6]: 16.9%

CCOP(=O)(O)C1CC2C3CC=C4CC(O)CCC4(C)C3CCC2(C)C1C(C)=O (stereo not given)
growth inhibition [1]: 15.9% | growth inhibition [2]: -3.25% | growth inhibition [3]: -0.55% | growth inhibition [4]: -14.4% | growth inhibition [5]: -2% | growth inhibition [6]: 3.5%

CN1C(=O)C(n2[nH]c(=O)n(-c3ccccc3)c2=O)C(=O)N(C)C1=O
growth inhibition [1]: 11.8% | growth inhibition [2]: 12.7% | growth inhibition [3]: -6.55% | growth inhibition [4]: -23.1% | growth inhibition [5]: 16.9% | growth inhibition [6]: 22.9%

N#CCC(=O)N/N=C/c1ccccc1
growth inhibition [1]: 8.3% | growth inhibition [2]: -27.1% | growth inhibition [3]: 0.55% | growth inhibition [4]: 9.95% | growth inhibition [5]: -5.85% | growth inhibition [6]: 9.4%

O=S1(=O)C(c2cccc(C(F)(F)F)c2)=C(O)c2cc3ccccc3nc21
growth inhibition [1]: 47.9% | growth inhibition [2]: 21% | growth inhibition [3]: 49.2% | growth inhibition [4]: 33.2% | growth inhibition [5]: -4.6% | growth inhibition [6]: 18.6%

CC(=O)O[C@H]1CC[C@@]2(C)C(=CC[C@H]3[C@@H]4CC[C@H](c5cc(C(F)(F)F)n(C(C)=O)n5)[C@@]4(C)CC[C@@H]32)C1
growth inhibition [1]: 11.3% | growth inhibition [2]: -6.7% | growth inhibition [3]: -40.6% | growth inhibition [4]: 2.55% | growth inhibition [5]: -19.6% | growth inhibition [6]: 12.4%

CC(C)SCCC#N
growth inhibition [1]: 13% | growth inhibition [2]: -8.55% | growth inhibition [3]: -13.1% | growth inhibition [4]: -5.5% | growth inhibition [5]: -3.7% | growth inhibition [6]: -4.75%

CC(NC(=O)C(N)CC(=O)O)NC(=O)N(C)C(C)(C)C (stereo not given)
growth inhibition [1]: -8.5% | growth inhibition [2]: 1.75% | growth inhibition [3]: 2.1% | growth inhibition [4]: 2.65% | growth inhibition [5]: 25.4% | growth inhibition [6]: -44.2%

SCc1ccc(CS)s1
growth inhibition [1]: 4.65% | growth inhibition [2]: -1.75% | growth inhibition [3]: -1.65% | growth inhibition [4]: 17.8% | growth inhibition [5]: 23.2% | growth inhibition [6]: -4.3%

CSCCC(NC(C)=O)C(=O)O (stereo not given)
growth inhibition [1]: 6.1% | growth inhibition [2]: 1.5% | growth inhibition [3]: -14.4% | growth inhibition [4]: -3.55% | growth inhibition [5]: -4.85% | growth inhibition [6]: -8.3%

N#CC(CC(=O)c1ccccc1)c1ccc(Cl)cc1 (stereo not given)
growth inhibition [1]: 1% | growth inhibition [2]: 4.45% | growth inhibition [3]: -6.7% | growth inhibition [4]: -79.2% | growth inhibition [5]: 41.4% | growth inhibition [6]: -13.7%

O=c1nc(Oc2ccccc2)nc2ncccn12
growth inhibition [1]: 47% | growth inhibition [2]: 26.1% | growth inhibition [3]: 40.5% | growth inhibition [4]: 20.2% | growth inhibition [5]: 50.6% | growth inhibition [6]: 65%

Clc1ncnc2c1cnn2-c1ccccc1
growth inhibition [1]: -4.05% | growth inhibition [2]: -8.55% | growth inhibition [3]: 1.05% | growth inhibition [4]: -30.9% | growth inhibition [5]: -2.55% | growth inhibition [6]: -6.1%

Cc1ccc(NC(=O)C(=O)C(C#N)c2nc(-c3ccc(-c4ccccc4)cc3)cs2)c(C)c1 (stereo not given)
growth inhibition [1]: 8% | growth inhibition [2]: -2.75% | growth inhibition [3]: 19.4% | growth inhibition [4]: 28.4% | growth inhibition [5]: 4.75% | growth inhibition [6]: -10.1%

CCC1CCC2c3c([nH]c4ccccc34)C3C(=O)N(c4ccc(OC)cc4)C(=O)C3C2C1 (stereo not given)
growth inhibition [1]: -13.1% | growth inhibition [2]: -10.6% | growth inhibition [3]: 3.5% | growth inhibition [4]: 6.65% | growth inhibition [5]: 2.05% | growth inhibition [6]: 24.4%

Cc1ccc(-c2c(C#N)c(S)n(NS(=O)(=O)c3ccc(C)cc3)c(=O)c2C#N)cc1
growth inhibition [1]: 46.1% | growth inhibition [2]: 57.3% | growth inhibition [3]: 59.9% | growth inhibition [4]: 28.6% | growth inhibition [5]: 39.6% | growth inhibition [6]: 59.9%

N#C/C(=C\c1ccccc1Cl)C(=O)c1ccccc1
growth inhibition [1]: 11.4% | growth inhibition [2]: 11.8% | growth inhibition [3]: -5.9% | growth inhibition [4]: 9.9% | growth inhibition [5]: 18.9% | growth inhibition [6]: 32.4%

CCCCOP(=O)(Cc1ccc(Cl)cc1Cl)OCCCC
growth inhibition [1]: 99.5% (active) | growth inhibition [2]: 99.7% (active) | growth inhibition [3]: 99.5% (active) | growth inhibition [4]: 99% (active) | growth inhibition [5]: 99.4% (active) | growth inhibition [6]: 99.5% (active)

CCC1(C(=O)O)OC1(C)c1cccs1 (stereo not given)
growth inhibition [1]: -40% | growth inhibition [2]: -8.95% | growth inhibition [3]: -3.35% | growth inhibition [4]: -27.1% | growth inhibition [5]: 10.5% | growth inhibition [6]: 2%

Cc1cc(C)nc(NC(=O)c2cc(C(=O)O)c(C(=O)Nc3cc(C)cc(C)n3)cc2C(=O)O)c1
growth inhibition [1]: -20.3% | growth inhibition [2]: -3.1% | growth inhibition [3]: -18.8% | growth inhibition [4]: -27.6% | growth inhibition [5]: 3.25% | growth inhibition [6]: -23.9%

N#CSCc1cc(Cl)c(CSC#N)c(Cl)c1Cl
growth inhibition [1]: -6.95% | growth inhibition [2]: 22.2% | growth inhibition [3]: -3% | growth inhibition [4]: 16.6% | growth inhibition [5]: 13.2% | growth inhibition [6]: 31.4%

O=C1C2=C(Nc3cc([N+](=O)[O-])ccc3N2)OC1c1ccc(Cl)cc1Cl (stereo not given)
growth inhibition [1]: -2.35% | growth inhibition [2]: 23.4% | growth inhibition [3]: 5.2% | growth inhibition [4]: 10.7% | growth inhibition [5]: -7% | growth inhibition [6]: 13.2%

O=C1c2ccccc2C(=O)N1N1C(=O)c2ccccc2C1=O
growth inhibition [1]: 3.95% | growth inhibition [2]: -16.8% | growth inhibition [3]: -4.45% | growth inhibition [4]: 14% | growth inhibition [5]: -4.7% | growth inhibition [6]: 17.4%

O=C(Oc1ccc(OC(=O)c2ccccc2)c(C2CCCCCC2)c1)c1ccccc1
growth inhibition [1]: 32.9% | growth inhibition [2]: -1.75% | growth inhibition [3]: 25.1% | growth inhibition [4]: 14.3% | growth inhibition [5]: 7.1% | growth inhibition [6]: 9%

CCOC(=O)C(=O)Nc1c(C)cccc1CC
growth inhibition [1]: 0.15% | growth inhibition [2]: -4.1% | growth inhibition [3]: -5.05% | growth inhibition [4]: -16.4% | growth inhibition [5]: 6.2% | growth inhibition [6]: -1.05%

Cc1[nH]c(/N=C/c2ccc(N(C)C)cc2)c(C#N)c1C
growth inhibition [1]: -10.1% | growth inhibition [2]: -0.6% | growth inhibition [3]: -18.4% | growth inhibition [4]: -8% | growth inhibition [5]: -5.75% | growth inhibition [6]: -7.75%

Cc1cc2nc(NN)[nH]c2cc1C
growth inhibition [1]: 5.15% | growth inhibition [2]: 7.15% | growth inhibition [3]: -17.5% | growth inhibition [4]: -10% | growth inhibition [5]: -26.4% | growth inhibition [6]: 22.1%

COc1ccc(C(C)=O)cc1CCCOC(C)=O
growth inhibition [1]: -0.7% | growth inhibition [2]: -1.35% | growth inhibition [3]: -7.5% | growth inhibition [4]: 10.7% | growth inhibition [5]: 9% | growth inhibition [6]: -2.6%

NC(=O)Cc1ccncc1
growth inhibition [1]: 5.95% | growth inhibition [2]: -2.85% | growth inhibition [3]: -3.95% | growth inhibition [4]: -9.9% | growth inhibition [5]: -2.7% | growth inhibition [6]: 1.55%

O=C(O)/C=C/C(=O)Nc1ccc(Cl)cc1C(=O)c1ccccc1
growth inhibition [1]: 24.6% | growth inhibition [2]: 9.1% | growth inhibition [3]: 33% | growth inhibition [4]: 0.4% | growth inhibition [5]: 14.6% | growth inhibition [6]: 20.8%

COc1ccc(C(C)c2cc3c(cc2OC)OCO3)cc1OC (stereo not given)
growth inhibition [1]: -4.95% | growth inhibition [2]: -6.7% | growth inhibition [3]: 11.1% | growth inhibition [4]: 5.2% | growth inhibition [5]: 16.9% | growth inhibition [6]: 25.3%

CCCCCCCOC(=O)COc1ccc(Cl)cc1Cl
growth inhibition [1]: 11.1% | growth inhibition [2]: 9.05% | growth inhibition [3]: 10.8% | growth inhibition [4]: 1.25% | growth inhibition [5]: 9.8% | growth inhibition [6]: 4.9%

CC1C2=C(CC(C)(C)CC2=O)OC2=C1C(=O)CC(C)(C)C2
growth inhibition [1]: -16.1% | growth inhibition [2]: -7.9% | growth inhibition [3]: -7.8% | growth inhibition [4]: -5.3% | growth inhibition [5]: 4.65% | growth inhibition [6]: -3.5%

CC1CC(=O)Oc2cc(O)c(O)cc21 (stereo not given)
growth inhibition [1]: 11.8% | growth inhibition [2]: 7.9% | growth inhibition [3]: 7.3% | growth inhibition [4]: 4.4% | growth inhibition [5]: 14.9% | growth inhibition [6]: 16.9%

COc1ccc(Nc2cc[nH]c(=O)c2NC(C)=O)cc1
growth inhibition [1]: 20.7% | growth inhibition [2]: 4.9% | growth inhibition [3]: 32.3% | growth inhibition [4]: 14.7% | growth inhibition [5]: 9.75% | growth inhibition [6]: 21%

CCCCCCCCCCCCCCCCCCNC1=C(C)C(=O)C(NCCCCCCCCCCCCCCCCCC)=C(OCC)C1=O
growth inhibition [1]: 2.7% | growth inhibition [2]: -2.95% | growth inhibition [3]: -0.85% | growth inhibition [4]: -10.8% | growth inhibition [5]: -1.2% | growth inhibition [6]: -9.5%

CCOC(=O)C(=[N+]=[N-])C(=O)c1ccc(OS(C)(=O)=O)c(OS(C)(=O)=O)c1
growth inhibition [1]: 7.8% | growth inhibition [2]: -1.05% | growth inhibition [3]: 13% | growth inhibition [4]: 22.3% | growth inhibition [5]: -0.2% | growth inhibition [6]: 11.9%

COC(=O)C(=O)c1c(-c2ccc(O)c(OC)c2)[nH]c2[nH]n(-c3ccccc3)c(=O)c2c1=O
growth inhibition [1]: 24.6% | growth inhibition [2]: -17.2% | growth inhibition [3]: -1.75% | growth inhibition [4]: -30.1% | growth inhibition [5]: 14.8% | growth inhibition [6]: 14.5%
